# PubChem BioAssay (NCATS)
# Records with an inconclusive call do not appear. Entries that show only a call come without a potency. Values without a mark were called inactive. Activity calls are given as the source filed them. Unless noted, calls come from the whole dose curve.
# How the values were obtained:
# [1] = qHTS for Inhibitors of the Functional Ribonucleoprotein Complex (vRNP) of Lassa (LASV) Arenavirus: LASV Primary Screen - GLuc reporter signal (AID 1347082; calls by dose curve; tested in HEK293 reporter line; note: nearly all actives have a fitted effect of over 60% in size); details: LASV minigenome vRNP, Gaussia luciferase reporter; series mostly up to 57.5 µM
# [2] = qHTS for Inhibitors of the Functional Ribonucleoprotein Complex (vRNP) of Lassa (LASV) Arenavirus: Viability assay - alamar blue signal for LASV Primary Screen (AID 1347083; calls by dose curve; tested in HEK293 reporter line; note: nearly all actives have a fitted effect of over 80% in size); details: cell viability, alamar blue fluorescence (LASV minigenome counter-screen); series mostly up to 57.5 µM
# [3] = qHTS for Inhibitors of the Functional Ribonucleoprotein Complex (vRNP) of Lymphocytic Choriomeningitis Arenaviruses (LCMV): Viability assay - alamar blue signal for LCMV Primary Screen (AID 1347085; calls by dose curve; tested in HEK293 reporter line; note: nearly all actives have a fitted effect of over 80% in size); details: alamar blue viability counter-screen, LCMV vRNP screen cells; series mostly up to 57.5 µM
# [4] = molecular target: Nucleoprotein (Lymphocytic choriomeningitis virus (strain Armstrong)) (UniProt P09992); test: qHTS for Inhibitors of the Functional Ribonucleoprotein Complex (vRNP) of Lymphocytic Choriomeningitis Arenaviruses (LCMV): LCMV Primary Screen - GLuc reporter signal (AID 1347086); details: LCMV minigenome vRNP cell assay, Gaussia luciferase reporter; series mostly up to 57.5 µM; note: nearly all actives have a fitted effect of over 70% in size
# Sequence of Nucleoprotein (Lymphocytic choriomeningitis virus (strain Armstrong)) (P09992 whole entry, looked up): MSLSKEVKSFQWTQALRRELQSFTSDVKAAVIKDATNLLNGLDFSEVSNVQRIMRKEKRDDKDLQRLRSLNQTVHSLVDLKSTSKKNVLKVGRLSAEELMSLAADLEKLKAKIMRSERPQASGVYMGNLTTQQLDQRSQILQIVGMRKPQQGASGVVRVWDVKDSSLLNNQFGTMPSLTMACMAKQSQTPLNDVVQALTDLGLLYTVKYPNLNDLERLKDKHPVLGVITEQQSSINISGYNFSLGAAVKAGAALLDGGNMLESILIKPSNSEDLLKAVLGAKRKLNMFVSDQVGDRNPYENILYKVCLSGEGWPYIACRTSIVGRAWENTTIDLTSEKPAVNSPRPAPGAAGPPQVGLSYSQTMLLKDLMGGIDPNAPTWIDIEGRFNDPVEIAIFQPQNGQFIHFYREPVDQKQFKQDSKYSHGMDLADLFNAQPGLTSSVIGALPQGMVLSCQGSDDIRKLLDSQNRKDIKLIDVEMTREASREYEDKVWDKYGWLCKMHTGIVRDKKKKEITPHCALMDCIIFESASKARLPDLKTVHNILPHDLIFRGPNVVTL
# Potency is the fitted concentration of half-maximal effect.
Compound,"activity change, negative = inhibition [1]","activity change, negative = reduced viability [2]","activity change, negative = lower viability [3]","activity change, negative = inhibition [4]",Potency [1],Potency [2],Potency [3],Potency [4]
CCCCC/C=C\C/C=C\C=C\[C@@H](O)C/C=C\CCCC(=O)O,-0.303% [at 0.757 µM],9.41% [at 0.757 µM],16.7% [at 0.757 µM],14.7% [at 0.757 µM],,,,
CC1(C)CCC[C@@]2(C)[C@@H]1CC[C@@]1(C)OC(=O)C[C@H]21,,,,,inactive,inactive,inactive,inactive
Cc1c(O[C@@H]2O[C@H](CO)[C@@H](O)[C@H](O)[C@H]2O)c(CO)c(O[C@@H]2O[C@H](CO)[C@@H](O)[C@H](O)[C@H]2O)c2c1O[C@@H](c1ccccc1)C[C@@H]2O,,,,,inactive,inactive,inactive,inactive
Cc1c(O)c2c(c(C(=O)/C=C/c3ccccc3)c1O)OC(C)(C)C=C2,,,,,inactive,inactive,inactive,inactive
C/C=C(\C)C(=O)O[C@H](c1cc2ccc(=O)oc2cc1OC)[C@@H](O)C(C)(C)O,,,,,inactive,inactive,inactive,inactive
CCCC(=O)OCC,,,,,inactive,inactive,inactive,inactive
O=P(O)(O)OC[C@H]1O[C@](O)(COP(=O)(O)O)[C@@H](O)[C@@H]1O,,,,,inactive,inactive,inactive,inactive
COC1CC(C)C(OC)c2cc(O)cc(c2O)NC(=O)C(C)=CC=CC(C)C(OC(N)=O)C(C)=CC(C)C1OC (stereo not given),,,,,inactive,inactive,inactive,inactive
CC(=O)C1CCC2C3CCC4=CC(=O)C=CC4(C)C3C(=O)CC12C (stereo not given),,,,,inactive,inactive,inactive,inactive
CC1CCC2C(C)C3C(CC4[C@@H]5CC=C6C[C@@H](O)CC[C@]6(C)C5CC[C@]34C)N2C1 (stereo not given in full),,,,,inactive,inactive,inactive,inactive
CSc1c(Cl)c(Cl)c(Cl)c(Cl)c1Cl,,,,,inactive,inactive,inactive,inactive
O=C(Nc1cc2cc[nH]c2cn1)c1ccccc1,,,,,inactive,inactive,inactive,inactive
Cc1nc(C)c(C)nc1C,,,,,inactive,inactive,inactive,inactive
CCCCCCCCCCCCCCCCCCOS(=O)(=O)O,,,,,inactive,inactive,inactive,inactive
CC1=CC2OC3CC4OC(=O)C=CC=CC(=O)OCCC(C)C(O)C(=O)OCC2(CC1)C4(C)C31CO1 (stereo not given),,,,,inactive,inactive,inactive,inactive
C=C[C@@]1(C)CC(=O)[C@]2(O)[C@@]3(C)[C@@H](O)CCC(C)(C)[C@@H]3[C@H](OC(C)=O)[C@H](O)[C@@]2(C)O1,,,,,inactive,inactive,inactive,inactive
O=C1C[C@@H](c2ccc(O)c(O)c2)Oc2c1ccc(O[C@@H]1O[C@H](CO)[C@@H](O)[C@H](O)[C@H]1O)c2O,,,,,inactive,inactive,inactive,inactive
COc1ccc(C=CC(=O)c2ccc(OC)c(OC)c2O)cc1OC,,,,,inactive,inactive,inactive,inactive
CC(=O)OCC(=O)[C@@]1(O)CC[C@H]2[C@@H]3CCC4=CC(=O)C=C[C@]4(C)[C@@H]3[C@@H](O)C[C@@]21C,,,,,inactive,inactive,inactive,inactive
O=C1N[C@@H](Cc2c[nH]c3ccccc23)C(=O)N[C@H]1Cc1ccccc1,,,,,inactive,inactive,inactive,inactive

Compound,"activity change, negative = inhibition [1]","activity change, negative = reduced viability [2]","activity change, negative = lower viability [3]","activity change, negative = inhibition [4]",Potency [1],Potency [2],Potency [3],Potency [4]
O=c1[nH]c(O)c(/C=C2\C=Nc3ccccc32)[nH]1,,,,,inactive,inactive,inactive,inactive
CC(C)C1=CC2=CC[C@@H]3[C@](C)(CCC[C@@]3(C)C(=O)O)[C@H]2CC1,,,,,inactive,inactive,inactive,inactive
CC(C)(O)C1CC[C@@]2(C)C3CCC4[C@@]5(C)CCCC(C)(C)C5C(O)C[C@]4(C)[C@]3(C)CC[C@@H]12 (stereo not given in full),,,,,inactive,inactive,inactive,inactive
CC1(C)C2CC1[C@@](C)(O)[C@H](O)C2 (stereo not given in full),,,,,inactive,inactive,inactive,inactive
COC(=O)c1cc(OC)cc(O)c1C(=O)c1c(O)cc(C)cc1O,,,,,inactive,inactive,inactive,inactive
CCN1C[C@@]2(COC)CCC(OC)[C@]34C5C[C@]6(O)[C@@H](OC)C[C@](OC(C)=O)(C([C@H](OC)C23)[C@H]14)C5[C@H]6OC(=O)c1ccc(OC)cc1 (stereo not given in full),,,,,inactive,inactive,inactive,inactive
CCCSSCCC,,,,,inactive,inactive,inactive,inactive
C=CC(O)CCCCC (stereo not given),,,,,inactive,inactive,inactive,inactive
CC12CCC(C1)C(C)(C)C2O (stereo not given),,,,,inactive,inactive,inactive,inactive
CC(C)c1cccc(O)c1,,,,,inactive,inactive,inactive,inactive
COC(=O)c1cc(O)c(O)c(O)c1,,,,,inactive,inactive,inactive,inactive
COc1cc2c(c3oc(-c4ccccc4)cc(=O)c13)C=CC(C)(C)O2,,,,,inactive,inactive,inactive,inactive
CC/C=C\CCOC(=O)CC,,,,,inactive,inactive,inactive,inactive
CCCCCc1ccco1,,,,,inactive,inactive,inactive,inactive
CCOc1c2ccoc2nc2c(OC)c(OC)ccc12,,,,,inactive,inactive,inactive,inactive
COC(=O)c1ccc(OC)cc1,,,,,inactive,inactive,inactive,inactive
COc1c2c(nc3occc13)C(CC=C(C)C)(OC)C(OC(C)=O)CC2 (stereo not given),,,,,inactive,inactive,inactive,inactive
COc1c2ccoc2nc2c(OC)c(O[C@@H]3O[C@H](C)[C@@H](O)[C@@H](O)[C@H]3O)ccc12,,,,,inactive,inactive,inactive,inactive
Cc1csc(NC(=O)c2sc3nc4c(c(C(F)(F)F)c3c2N)CCC4)n1,,,,,inactive,inactive,inactive,inactive
CC1=C[C@H](O)CC(C)(C)[C@H]1/C=C/C(C)=C/C=C/C(C)=C/C=C/C=C(C)/C=C/C=C(C)/C=C/C1=C(C)C[C@@H](O)CC1(C)C,,,,,inactive,inactive,inactive,inactive

Compound,"activity change, negative = inhibition [1]","activity change, negative = reduced viability [2]","activity change, negative = lower viability [3]","activity change, negative = inhibition [4]",Potency [1],Potency [2],Potency [3],Potency [4]
O=C(O)Cc1ccc(O)cc1,,,,,inactive,inactive,inactive,inactive
Cc1nc(Nc2n[nH]c3c2CN(C(=O)N[C@H](CN(C)C)c2ccccc2)C3(C)C)c2sccc2n1,,,,,7.69 µM (active),0.193 µM (active),0.0968 µM (active),8.63 µM (active)
CC(=Cc1ccccc1)C=C1SC(=S)N(CC(=O)O)C1=O,,,,,inactive,inactive,inactive,inactive
CCCCCCCCO[C@@H]1O[C@H](CO)[C@@H](O)[C@H](O)[C@H]1O,,,,,inactive,inactive,inactive,inactive
CC(C)CCOC(=O)c1ccccc1,,,,,inactive,inactive,inactive,inactive
CCCCCCCCCCCCOC(C)=O,,,,,inactive,inactive,inactive,inactive
CC(C)=CCCC1(C)C=Cc2c(c(C)cc3c2[nH]c2cc(O)ccc23)O1 (stereo not given),,,,,inactive,inactive,inactive,inactive
C/C=C1\NC(=O)[C@H](C)NC(=O)[C@@H](NC(=O)[C@H](Cc2ccc(O)cc2)NC(=O)[C@@H](NC(=O)/C(C)=C/C)C(C)C)[C@@H](C)OC(=O)[C@H](CC(C)C)NC(=O)[C@@H](CCC(=O)O)NC1=O,,,,,inactive,inactive,inactive,inactive
O=c1[nH]cnc2c1ncn2C1OCC(O)C(O)C1O (stereo not given),,,,,inactive,inactive,inactive,inactive
COc1ccc(C(=O)OC2C[C@H]3CC[C@@H](C2)N3O)cc1OC (stereo not given in full),,,,,inactive,inactive,inactive,inactive
Cn1c2c(c(=O)c3ccccc31)CCC(C)(C)O2,,,,,inactive,inactive,inactive,inactive
CCN1C[C@]2(CO)CC[C@H](OC)[C@@]34C5C[C@H]6[C@H](OC)C5[C@](O)(C[C@H]6OC)[C@@](O)(C(OC)C23)[C@@H]14 (stereo not given in full),,,,,inactive,inactive,inactive,inactive
O=c1c(O[C@@H]2OC([C@H](O)CO)[C@H](O)[C@H]2O)c(-c2ccc(O)c(O)c2)oc2cc(O)cc(O)c12 (stereo not given in full),,,,,inactive,inactive,inactive,inactive
COc1ccc2c(c1)C(=O)CC(c1ccc(OC)c(OC)c1)O2 (stereo not given),,,,,inactive,inactive,inactive,inactive
C=C1C2CC[C@]3(CCC4[C@@]5(C)CCC[C@@]4(CN(CCO)C5)[C@@H]3C2)[C@@H]1O (stereo not given in full),,,,,inactive,inactive,inactive,inactive
Cc1cc(O)c2c(c1O)C(=O)C(O)=C(O)C2=O,,,,,inactive,inactive,inactive,inactive
CCCCCCCCCCOS(=O)(=O)O,,,,,inactive,inactive,inactive,inactive
Cn1c(-c2ccccc2)cc(=O)c2ccccc21,,,,,inactive,inactive,inactive,inactive
C=C1C[C@H](O[C@@H]2O[C@H](CO)[C@@H](O)[C@H](O)[C@H]2O)[C@@H]2[C@H](OC(=O)[C@H]2C)[C@H]2[C@H](C)[C@@H](O)C[C@@H]12,,,,,inactive,inactive,inactive,inactive
CCCCC/C=C\C[C@@H]1O[C@H]1/C=C/C(O)C/C=C\CCCC(=O)O (stereo not given in full),-3.16% [at 0.757 µM],11.9% [at 0.757 µM],4.17% [at 0.757 µM],7.04% [at 0.757 µM],,,,
